Measured values published in PubChem BioAssay AID2330 (Broad Institute, 2010).
About 2,800 (7.6%) of roughly 37,000 compounds were called active. Not shown: some 1% with an inconclusive outcome. The list comes from a sample in which actives are over-represented; it also holds similar structures and randomly drawn compounds. A number with no mark means an inactive call. Cut-off read from the data, not from the text of the source: active = inhibition above about 80%; inconclusive = no clear call, values can overlap the other calls; inactive = below that.

Experiment: NOMO-1 AML cell viability reduction, primary screen, STK33 inhibitor project, CellTiter-Glo luminescence (AID 2330)
Conditions: NOMO-1 AML viability, 72 h, stronger effect = higher value, concentration not given here

Structure (SMILES)	inhibition
C[C@@H]1CN([C@@H](C)CO)C(=O)c2cccc(NS(=O)(=O)c3ccc(F)cc3)c2O[C@H]1CN(C)C(=O)NC1CCCCC1	4.03%
C[C@H](CO)N1C[C@H](C)[C@@H](CN(C)Cc2ccc(C(=O)Nc3ccccc3N)cc2)Oc2c(NC(=O)c3ccc(-c4nccs4)cc3)cccc2C1=O	138% (active)
COc1ccc(NC(=O)N(C)C[C@@H]2Oc3c(NS(=O)(=O)c4ccc(OC)cc4)cccc3C(=O)N([C@H](C)CO)C[C@@H]2C)cc1	14.6%
O=C(Nc1ccc(OCc2ccccc2)cc1)OCC1CN(Cc2ccccc2)CCO1 (configuration not stated)	113% (active)
CN1C(=O)C(Cc2ccccc2)(Cc2ccccc2)c2ccccc21	96.7% (active)
CC(C)NC(=O)Nc1ccc2c(c1)CC(=O)N([C@H](C)CO)C[C@@H](C)[C@@H](CN(C)C(=O)Nc1ccc3c(c1)OCO3)O2	21.8%
C[C@@H]1O[C@@H](O[C@H]2[C@@H](Oc3cc(O)c4c(c3)O[C@H](c3ccc(O)cc3)CC4=O)O[C@H](CO)[C@@H](O)[C@@H]2O)[C@H](O)[C@H](O)[C@H]1O	-11.7%
Cc1ccccc1NC(=O)CSc1nnc(-c2ccc([N+](=O)[O-])cc2)n1C	-7.25%
O=C(NCc1cccnc1)c1cnn2c(C(F)F)cc(-c3ccccc3)nc12	11%
COc1ccc(NC(=O)N(C)C[C@@H]2OCCCC[C@@H](C)Oc3ccc(NS(=O)(=O)c4c(C)noc4C)cc3C(=O)N([C@H](C)CO)C[C@@H]2C)cc1	7.62%
CC(=O)Nc1ccc(S(=O)(=O)N2CCCC2C(=O)O)cc1 (configuration not stated)	27.5%
C[C@H](CO)N1C[C@H](C)[C@@H](CN(C)Cc2ccc3c(c2)OCO3)Oc2c(cccc2N(C)C)C1=O	21.9%
C[C@H]1CN([C@@H](C)CO)C(=O)c2cc(NC(=O)Nc3ccc4c(c3)OCO4)ccc2O[C@@H]1CN(C)CC1CCCCC1	31.9%
O=C(O)CCCC(=O)Nc1ccc(F)cc1	13.9%
COc1ccc(S(=O)(=O)Nc2ccc3c(c2)C(=O)N([C@H](C)CO)C[C@H](C)[C@H](CN(C)Cc2ccc(C(F)(F)F)cc2)O3)cc1	51.7%
O=C1C(=O)N(CCn2c3ccccc3c3nc4ccccc4nc32)c2ccccc21	119% (active)
COc1cc2c(cc1NC(=O)CN(C)S(=O)(=O)c1ccc(Br)cc1)oc1ccccc12	-7.24%
COc1cc(NC(=O)COc2cc(C)c(Br)c(C)c2)c(OC)cc1Cl	6.99%
C[C@@H]1CN([C@H](C)CO)C(=O)c2cccc(NC(=O)c3nc4ccccc4s3)c2O[C@@H]1CN(C)C	6.43%
C[C@@H]1CN([C@H](C)CO)C(=O)Cc2cc(NC(=O)Cc3cn(C)c4ccccc34)ccc2O[C@@H]1CN(C)Cc1ccc(C(F)(F)F)cc1	112% (active)
C[C@H]1CN([C@@H](C)CO)C(=O)c2cccc(NC(=O)c3ccc(-c4nccs4)cc3)c2O[C@H]1CN(C)Cc1ccc(C(=O)O)cc1	23.4%
C[C@@H]1CN([C@H](C)CO)C(=O)c2cc(NS(=O)(=O)c3ccc(F)cc3)ccc2O[C@@H]1CN(C)C(=O)Nc1cccc2ccccc12	15.5%
